Results reported in PubChem BioAssay.
For some assays here: Entries with a potency or affinity are not part of this list. The source made the active and inactive calls. Unless noted, how the calls were made is not given here.

Target: Protein kinase 7 (PK7), Plasmodium falciparum 3D7 (PF3D7_0213400) (UniProt Q7YTF7)
Assay: inhibition of Plasmodium PK7 catalytic activity – biochemical, TCAMS antimalarial set, Kinase-Glo luminescence (AID 1159587)
Settings: recombinant PfPK7, Kinase-Glo ATP depletion luminescence

Chain of Protein kinase 7 (PK7), Plasmodium falciparum 3D7 (PF3D7_0213400) (Q7YTF7 1-343): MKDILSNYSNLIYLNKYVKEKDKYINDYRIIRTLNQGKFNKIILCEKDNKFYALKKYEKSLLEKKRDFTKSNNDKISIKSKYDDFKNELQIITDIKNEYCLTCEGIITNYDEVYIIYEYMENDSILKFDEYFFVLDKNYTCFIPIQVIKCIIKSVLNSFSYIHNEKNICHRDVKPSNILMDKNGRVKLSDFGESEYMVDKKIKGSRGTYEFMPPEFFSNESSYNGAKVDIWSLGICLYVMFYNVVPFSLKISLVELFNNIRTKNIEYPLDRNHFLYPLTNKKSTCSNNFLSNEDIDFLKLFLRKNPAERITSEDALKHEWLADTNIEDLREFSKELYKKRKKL

outcome, inactive:
Cc1cccc2[nH]c(-c3ccc(-c4cccc(CN5CCC(CO)CC5)c4)s3)nc12
O=C(Nc1cccc(-c2nn3ccccc3c2-c2ccnc(Nc3cccc(N4CCCC4=O)c3)n2)c1)c1cc(F)ccc1F
COc1ccc(NC(=O)Nc2nc(-c3ccc(Cl)c(C)c3)cs2)cc1N1CCN(C)CC1
COc1c(C(=O)NC2CCN(Cc3ccccc3)C2)cnc2ccccc12 (stereo not given)
COc1ccc(Cl)cc1NC(=O)Nc1ccc2c(c1)CCN(C1CCC1)CC2
OCCNc1nc(Nc2ccccc2)nc2ccccc12
COc1ccc2c(Nc3ccc(N4CCN(C)CC4)cc3)cc(C)nc2c1
O=C(N[C@H]1CCN(Cc2ccc(OCCCN3CCCCC3)cc2)C1)c1cc(Cl)cc(Cl)c1
COc1ccc(CNCCc2cccs2)cc1-c1ccc(OC)c(S(=O)(=O)NCCN2CCCC2)c1
COc1ccc(-c2ccc(NC(=O)c3cccc(C#N)c3)cc2)cc1CN1CCC(O)CC1
NCc1cccc(-c2cccc(CNC3CCN(Cc4ccccc4)CC3)c2)c1
CCc1nc2ccc(C(=O)OC)nc2n1Cc1ccc2oc(-c3ccccc3N)c(Br)c2c1
CO/C(=C\C=C\c1cc2cc(Cl)c(Cl)cc2[nH]1)C(=O)NCCN1CCCCC1
CCCCCCNC(=O)C1Cc2c([nH]c3ccc(Br)cc23)C2(CCN(Cc3ccccc3)CC2)N1 (stereo not given)
O=c1[nH]c(NCCCCCN2CCC(c3c[nH]c4ccccc34)CC2)ncc1Cc1ccc(Cl)c(Cl)c1
CCn1c2ccccc2c2cc(C=NNc3cc(C)nc4ccccc34)ccc21
O=c1cc(NCCCN(Cc2cc3c(Cl)cc(Cl)cc3[nH]2)Cc2cc3c(Cl)cc(Cl)cc3[nH]2)[nH]c2ccccc12
CCc1cc(NC2CCN(C)CC2)nc(Nc2cccc(OC)c2)n1
CCCCOc1cc(CNCCCCCCNCc2cc(OCCCC)cc3ccccc23)c2ccccc2c1
O=C(O)c1ccc2nc(-c3ccccn3)c(-c3ccccn3)nc2c1
Cc1cccc2[nH]c(-c3ccc(-c4ccc(NC(=O)C5CCN(C)CC5)cc4)cc3)nc12
CCCc1cc(N2CCC(c3ccccc3)(N3CCCCC3)CC2)nc(Nc2ccc(OC)cc2)n1
c1cncc(-c2cc(N3CCc4ccccc4C3)nc(-c3ccncc3)n2)c1
CN(C)C(CNC(=O)c1cc(-c2ccncc2)c(-c2ccc(NC(=O)Nc3ccccc3)cc2)o1)c1ccccc1 (stereo not given)
CN1CCCN(Cc2ccc(-c3cccc(NC(=O)c4ccc(Cl)cc4)c3)cc2)CC1
CN1CCN(CCCN(Cc2cccc(-c3ccc(CNCCc4ccccc4)cc3)c2)C(=O)c2cccs2)CC1
CNC(=O)c1cnc(Nc2ccc(N3CCN(C)CC3)cc2)nc1Nc1ccccc1OC
COc1ccc(NC(=O)/C=C/c2ccccc2Cl)cc1OCCN1CCC(c2nc3ccccc3[nH]2)CC1
COc1ccc2nccc(NCC3(O)CCC(NCc4ccc5c(n4)NC(=O)CS5)CC3)c2n1 (stereo not given)
c1ccn2c(-c3ncnc(NCc4ccc5c(c4)CCO5)n3)cnc2c1
CCCCCCCCOc1c(OCC)cc(Cc2cnc(N)nc2N)cc1OCC
Cc1ccc(NC(=O)NC2CCN(c3ccnc4cc(Cl)ccc34)CC2)cc1
Nc1c(C(=O)NCCCCN2CCN(c3nsc4ccccc34)CC2)sc2ccccc12
COc1ccc(NC(=O)Nc2ccc(C)c(-c3ccc(C(=O)Nc4ccncc4)cc3)c2)cc1
Cc1cccc2[nH]c(-c3cccc(-c4ccc(CN5CCCC5CN)cc4)c3)nc12 (stereo not given)
COc1cccc(CN2CCCC(COC(c3ccc(F)cc3)c3ccc(F)cc3)C2)c1O (stereo not given)
COc1cc(Cc2cnc(N)nc2N)ccc1OCc1ccc(NC(C)=O)cc1
COc1ccc(C=NNc2ccnc3ccccc23)c2ccccc12
Cc1ccc(CNC(=O)[C@H](CC(C)C)Nc2cc(C)nc(NCc3ccccc3C)n2)cc1
O=C(Nc1ccc(Cn2nc(Cl)c(N3CCCNCC3)cc2=O)cc1)Nc1ccc(-c2ccccc2)cc1

Target: Calcium-dependent protein kinase 4 (Plasmodium falciparum (isolate 3D7)) (UniProt Q8IBS5)
Sequence (Q8IBS5 whole entry, looked up): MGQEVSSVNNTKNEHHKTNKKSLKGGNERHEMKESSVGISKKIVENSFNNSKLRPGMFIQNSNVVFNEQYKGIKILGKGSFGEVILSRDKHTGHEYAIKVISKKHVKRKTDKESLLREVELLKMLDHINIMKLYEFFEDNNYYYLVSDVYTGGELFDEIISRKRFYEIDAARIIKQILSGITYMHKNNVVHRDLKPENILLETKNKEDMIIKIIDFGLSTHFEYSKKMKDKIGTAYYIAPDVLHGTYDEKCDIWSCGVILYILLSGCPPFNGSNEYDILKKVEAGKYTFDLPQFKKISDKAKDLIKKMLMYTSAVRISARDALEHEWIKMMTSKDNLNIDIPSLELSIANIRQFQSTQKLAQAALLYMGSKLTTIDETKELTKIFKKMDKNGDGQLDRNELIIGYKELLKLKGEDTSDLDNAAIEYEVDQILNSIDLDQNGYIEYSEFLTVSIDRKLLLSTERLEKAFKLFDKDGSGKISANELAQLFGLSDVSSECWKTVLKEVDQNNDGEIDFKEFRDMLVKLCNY
Assay: PfCDPK4 kinase inhibitors, biochemical, TCAMS library (AID 1159588; cut-off not given, nearly all actives have IC50 up to about 0.91 µM)
Settings: recombinant PfCDPK4, Kinase-Glo ATP depletion luminescence

outcome, inactive:
Cc1cccc2[nH]c(-c3ccc(-c4cccc(CN5CCC(CO)CC5)c4)s3)nc12
O=C(Nc1cccc(-c2nn3ccccc3c2-c2ccnc(Nc3cccc(N4CCCC4=O)c3)n2)c1)c1cc(F)ccc1F
COc1ccc(NC(=O)Nc2nc(-c3ccc(Cl)c(C)c3)cs2)cc1N1CCN(C)CC1
COc1c(C(=O)NC2CCN(Cc3ccccc3)C2)cnc2ccccc12 (stereo not given)
COc1ccc(Cl)cc1NC(=O)Nc1ccc2c(c1)CCN(C1CCC1)CC2
OCCNc1nc(Nc2ccccc2)nc2ccccc12
COc1ccc2c(Nc3ccc(N4CCN(C)CC4)cc3)cc(C)nc2c1
O=C(N[C@H]1CCN(Cc2ccc(OCCCN3CCCCC3)cc2)C1)c1cc(Cl)cc(Cl)c1
COc1ccc(CNCCc2cccs2)cc1-c1ccc(OC)c(S(=O)(=O)NCCN2CCCC2)c1
COc1ccc(-c2ccc(NC(=O)c3cccc(C#N)c3)cc2)cc1CN1CCC(O)CC1
NCc1cccc(-c2cccc(CNC3CCN(Cc4ccccc4)CC3)c2)c1
CCc1nc2ccc(C(=O)OC)nc2n1Cc1ccc2oc(-c3ccccc3N)c(Br)c2c1
CO/C(=C\C=C\c1cc2cc(Cl)c(Cl)cc2[nH]1)C(=O)NCCN1CCCCC1
CCCCCCNC(=O)C1Cc2c([nH]c3ccc(Br)cc23)C2(CCN(Cc3ccccc3)CC2)N1 (stereo not given)
O=c1[nH]c(NCCCCCN2CCC(c3c[nH]c4ccccc34)CC2)ncc1Cc1ccc(Cl)c(Cl)c1
CCn1c2ccccc2c2cc(C=NNc3cc(C)nc4ccccc34)ccc21
O=c1cc(NCCCN(Cc2cc3c(Cl)cc(Cl)cc3[nH]2)Cc2cc3c(Cl)cc(Cl)cc3[nH]2)[nH]c2ccccc12
CCc1cc(NC2CCN(C)CC2)nc(Nc2cccc(OC)c2)n1
CCCCOc1cc(CNCCCCCCNCc2cc(OCCCC)cc3ccccc23)c2ccccc2c1
O=C(O)c1ccc2nc(-c3ccccn3)c(-c3ccccn3)nc2c1
Cc1cccc2[nH]c(-c3ccc(-c4ccc(NC(=O)C5CCN(C)CC5)cc4)cc3)nc12
CCCc1cc(N2CCC(c3ccccc3)(N3CCCCC3)CC2)nc(Nc2ccc(OC)cc2)n1
c1cncc(-c2cc(N3CCc4ccccc4C3)nc(-c3ccncc3)n2)c1
CN(C)C(CNC(=O)c1cc(-c2ccncc2)c(-c2ccc(NC(=O)Nc3ccccc3)cc2)o1)c1ccccc1 (stereo not given)
CN1CCCN(Cc2ccc(-c3cccc(NC(=O)c4ccc(Cl)cc4)c3)cc2)CC1
CN1CCN(CCCN(Cc2cccc(-c3ccc(CNCCc4ccccc4)cc3)c2)C(=O)c2cccs2)CC1
CNC(=O)c1cnc(Nc2ccc(N3CCN(C)CC3)cc2)nc1Nc1ccccc1OC
COc1ccc(NC(=O)/C=C/c2ccccc2Cl)cc1OCCN1CCC(c2nc3ccccc3[nH]2)CC1
COc1ccc2nccc(NCC3(O)CCC(NCc4ccc5c(n4)NC(=O)CS5)CC3)c2n1 (stereo not given)
c1ccn2c(-c3ncnc(NCc4ccc5c(c4)CCO5)n3)cnc2c1
CCCCCCCCOc1c(OCC)cc(Cc2cnc(N)nc2N)cc1OCC
Cc1ccc(NC(=O)NC2CCN(c3ccnc4cc(Cl)ccc34)CC2)cc1
Nc1c(C(=O)NCCCCN2CCN(c3nsc4ccccc34)CC2)sc2ccccc12
COc1ccc(NC(=O)Nc2ccc(C)c(-c3ccc(C(=O)Nc4ccncc4)cc3)c2)cc1
Cc1cccc2[nH]c(-c3cccc(-c4ccc(CN5CCCC5CN)cc4)c3)nc12 (stereo not given)
COc1cccc(CN2CCCC(COC(c3ccc(F)cc3)c3ccc(F)cc3)C2)c1O (stereo not given)
COc1cc(Cc2cnc(N)nc2N)ccc1OCc1ccc(NC(C)=O)cc1
COc1ccc(C=NNc2ccnc3ccccc23)c2ccccc12
Cc1ccc(CNC(=O)[C@H](CC(C)C)Nc2cc(C)nc(NCc3ccccc3C)n2)cc1
O=C(Nc1ccc(Cn2nc(Cl)c(N3CCCNCC3)cc2=O)cc1)Nc1ccc(-c2ccccc2)cc1
